Assay results as given in PubChem BioAssay (NCI).
Compounds without any hit were thinned out: in the full panel of roughly 79,000, 15% have a hit. Active and inactive are the calls of the source. No stated cut-off is given here; in the data, active means growth inhibition above about 70%; inactive means the rest.

Assays:
[1] = NCI Yeast Anticancer Drug Screen. Data for the mlh1 strain (AID 171);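 further: 0% = growth of vehicle-treated control cultures of the same strain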; conditions: S. cerevisiae mlh1 strain growth inhibition, hits give high values
How it was run: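 Steps: expose the defined-mutant yeast strain to compound; expose a parallel culture to vehicle; measure growth; express compound effect as inhibition relative to the vehicle culture.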

[2] = NCI Yeast Anticancer Drug Screen. Data for the sgs1 strain (AID 173);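 further: 0% = growth of vehicle-only control cultures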; conditions: S. cerevisiae sgs1 mutant, hits give high values
How it was run: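 Treat defined-mutant yeast with compound; measure growth; calculate inhibition relative to vehicle-treated cells.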

[3] = NCI Yeast Anticancer Drug Screen. Data for the mlh1 rad18 strain (AID 175); conditions: S. cerevisiae mlh1 rad18 strain growth inhibition, hits give high values
How it was run: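 Test agents were incubated with a yeast strain of defined genotype (DNA damage repair defect). Inhibition of growth was derived by comparison with vehicle-exposed cultures.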

[4] = NCI Yeast Anticancer Drug Screen. Data for the rad18 strain (AID 177); conditions: S. cerevisiae rad18 mutant growth inhibition, hits give high values
How it was run: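 A genetically defined yeast mutant impaired in DNA damage repair was treated with test compounds, then its growth was measured against cultures receiving vehicle alone.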

[5] = NCI Yeast Anticancer Drug Screen. Data for the rad52 strain (AID 147);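 further: 0% = growth of vehicle-treated control cultures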; conditions: S. cerevisiae rad52 mutant growth inhibition, hits give high values
How it was run: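 Screen used a yeast mutant impaired in DNA repair. After compound exposure, growth was measured. Values reflect inhibition compared with vehicle-treated cells.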

[6] = NCI Yeast Anticancer Drug Screen. Data for the rad50EPP+ strain (AID 151);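 further: 0% = growth of vehicle-treated control cultures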; conditions: S. cerevisiae rad50 mutant strain, hits give high values
How it was run: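 Exposing the rad50EPP+ strain to each compound, growth was compared with vehicle-only cultures to give inhibition.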

[7] = NCI Yeast Anticancer Drug Screen. Data for the mgt1 strain (AID 153); conditions: S. cerevisiae mgt1 mutant growth inhibition, hits give high values
How it was run: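 Genetically defined yeast (mgt1) treated with compound; inhibition of growth expressed against vehicle-treated controls.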

[8] = NCI Yeast Anticancer Drug Screen. Data for the rad50 strain (AID 155);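 further: 0% = growth of vehicle-only cultures of the same strain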; conditions: S. cerevisiae rad50 strain growth inhibition, hits give high values
How it was run: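 Inhibition values express reduced yeast growth in compound-treated cultures relative to vehicle-treated controls.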

[9] = NCI Yeast Anticancer Drug Screen. Data for the mec2-1 strain (AID 157); conditions: S. cerevisiae mec2-1 strain, hits give high values
How it was run: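 Readout is yeast growth inhibition, normalised to vehicle-treated controls, in the mec2-1 strain exposed to compound.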

[10] = NCI Yeast Anticancer Drug Screen. Data for the rad14 strain (AID 159);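 further: 0% = growth of vehicle-treated control cultures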; conditions: S. cerevisiae rad14 strain growth inhibition, hits give high values
How it was run: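 A mutant yeast strain defective in DNA damage repair is treated with compound; inhibition of its growth is scored against untreated, vehicle-exposed cultures.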

[11] = NCI Yeast Anticancer Drug Screen. Data for the sgs1 mgt1 strain (AID 161);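 further: 0% = growth of cultures given vehicle only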; conditions: S. cerevisiae sgs1 mgt1 strain, hits give high values
How it was run: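 Compounds are added to genetically altered yeast, and growth is compared with cultures given vehicle alone to give percent inhibition.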

[12] = NCI Yeast Anticancer Drug Screen. Data for the CLN2oe strain (AID 163);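 further: 0% = growth of vehicle-only control cultures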; conditions: S. cerevisiae CLN2oe strain, hits give high values
How it was run: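 Values reflect how much compound exposure reduced yeast growth, referenced to vehicle-exposed cells. Assay organism is a strain with a defined genetic change affecting cell-cycle control.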

[13] = NCI Yeast Anticancer Drug Screen. Data for the cln2 rad14 strain (AID 165);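 further: 0% = growth equal to vehicle treated cultures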; conditions: S. cerevisiae cln2 rad14 strain, hits give high values
How it was run: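 Relative to vehicle controls, growth inhibition of compound-treated cln2 rad14 yeast was recorded.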

[14] = NCI Yeast Anticancer Drug Screen. Data for the bub3 strain (AID 167); conditions: S. cerevisiae bub3 mutant strain, hits give high values
How it was run: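 Steps: expose the mutant yeast strain to compound; grow alongside vehicle-treated cultures; measure growth; express inhibition against the vehicle cultures.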

[15] = NCI Yeast Anticancer Drug Screen. Data for the wt2 strain (AID 169);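 further: 0% = growth of vehicle-treated yeast cultures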; conditions: S. cerevisiae wt2 strain growth inhibition, hits give high values
How it was run: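 Values express reduction in yeast growth under compound treatment, referenced to vehicle-treated cells.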

[16] = NCI Yeast Anticancer Drug Screen. Data for the wt1 strain (AID 149);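 further: 0% = growth of vehicle-treated wt1 cultures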; conditions: S. cerevisiae wt1 strain (SPY 50644) growth inhibition, hits give high values
How it was run: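 Compounds are added to wt1 yeast cultures. Growth is then measured. Inhibition is expressed relative to vehicle-treated controls.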

[17] = at 5.0 µM (retest, dose inferred, filed as 0.5)
[18] = at 50.0 µM (retest, dose inferred, filed as 5.0)

Measured: growth inhibition

COC(=O)C1=C(C(=O)OC)C2(C)C=CC1O2 (stereo unspecified)
inactive: [1]; at 33.0 µM 52% | [2]; at 1.2 µM -4% | [2]; at 3.7 µM -4% | [2]; at 11.0 µM 33% | [3]; [17] -114% | [3]; [18] 48% | [4]; at 1.2 µM -10% | [4]; at 3.7 µM -6% | [4]; at 11.0 µM 10% | [4]; at 33.0 µM 62%
active: [1]; at 100.0 µM 90% | [2]; at 33.0 µM 84% | [2]; at 100.0 µM 95% | [3]; at 50.0 µM 86.2% | [4]; at 100.0 µM 89%

COC(=O)c1ccc([N+](=O)[O-])c(O)c1
active: [5]; at 100.0 µM 98% | [6]; at 33.0 µM 76% | [6]; at 100.0 µM 99% | [7]; at 100.0 µM 98% | [8]; at 50.0 µM 77.5% | [8]; at 100.0 µM 97% | [9]; [18] 75% | [9]; at 50.0 µM 85% | [9]; at 100.0 µM 99% | [10]; at 100.0 µM 98% | [11]; at 50.0 µM 89.7% | [12]; at 100.0 µM 98% | [14]; at 50.0 µM 78.9% | [14]; at 100.0 µM 99% | [15]; at 100.0 µM 99% | [2]; at 33.0 µM 81% | [2]; at 100.0 µM 98% | [3]; [18] 88% | [3]; at 50.0 µM 72.9% | [4]; at 100.0 µM 98%
inactive: [5]; at 1.2 µM -5% | [5]; at 3.7 µM -3% | [5]; at 11.0 µM 17% | [5]; at 33.0 µM 49% | [6]; at 1.2 µM -3% | [6]; at 3.7 µM -25% | [6]; at 11.0 µM 3% | [7]; at 1.2 µM -15% | [7]; at 3.7 µM -13% | [7]; at 11.0 µM -4% | [7]; at 33.0 µM 44% | [8]; at 1.2 µM -5% | [8]; at 3.7 µM -28% | [8]; [17] 2% | [8]; at 11.0 µM -17% | [8]; at 33.0 µM 37% | [8]; [18] 65% | [9]; at 1.2 µM -26% | [9]; at 3.7 µM -23% | [9]; [17] -7% | [9]; at 11.0 µM -4% | [9]; at 33.0 µM 35% | [10]; at 1.2 µM -16% | [10]; at 3.7 µM -13% | [10]; at 11.0 µM -7% | [10]; at 33.0 µM 27% | [11]; [17] 5% | [11]; [18] 4% | [12]; at 1.2 µM -6% | [12]; at 3.7 µM 1% | [12]; at 11.0 µM 1% | [12]; at 33.0 µM 35% | [13]; [17] -2% | [13]; [18] 65% | [13]; at 50.0 µM 58.3% | [14]; at 1.2 µM -22% | [14]; at 3.7 µM -31% | [14]; [17] -7% | [14]; at 11.0 µM -20% | [14]; at 33.0 µM 6% | [14]; [18] 56% | [15]; at 1.2 µM 3% | [15]; at 3.7 µM 7% | [15]; at 11.0 µM 4% | [15]; at 33.0 µM 63% | [2]; at 1.2 µM 22% | [2]; at 3.7 µM 32% | [2]; at 11.0 µM 21% | [3]; [17] -28% | [4]; at 1.2 µM -9% | [4]; at 3.7 µM -2% | [4]; at 11.0 µM 8% | [4]; at 33.0 µM 52%

NCCNc1ccc(NCCN)c2c1C(=O)c1c(O)ccc(O)c1C2=O
active: [16]; at 33.0 µM 82% | [16]; at 100.0 µM 76% | [6]; at 11.0 µM 82% | [6]; at 33.0 µM 87% | [7]; at 33.0 µM 86% | [8]; at 3.7 µM 78% | [8]; [17] 73% | [8]; at 11.0 µM 87% | [8]; at 33.0 µM 85% | [8]; [18] 84% | [9]; at 33.0 µM 87% | [9]; [18] 84% | [10]; at 33.0 µM 88% | [11]; [18] 77% | [12]; at 33.0 µM 82% | [13]; [18] 77% | [14]; at 33.0 µM 85% | [14]; [18] 70% | [15]; at 33.0 µM 80% | [1]; at 33.0 µM 86% | [2]; at 33.0 µM 86% | [3]; [18] 82%
inactive: [16]; at 1.2 µM 0% | [16]; at 3.7 µM 9% | [16]; at 11.0 µM 7% | [6]; at 1.2 µM 30% | [6]; at 3.7 µM 62% | [6]; at 100.0 µM 66% | [7]; at 1.2 µM -30% | [7]; at 3.7 µM -21% | [7]; at 11.0 µM -9% | [7]; at 100.0 µM 66% | [8]; at 1.2 µM 20% | [8]; at 50.0 µM 29.6% | [8]; at 100.0 µM 65% | [9]; at 1.2 µM -10% | [9]; at 3.7 µM 18% | [9]; [17] 14% | [9]; at 11.0 µM 13% | [9]; at 50.0 µM 67.5% | [9]; at 100.0 µM 68% | [10]; at 1.2 µM -4% | [10]; at 3.7 µM 5% | [10]; at 11.0 µM 18% | [10]; at 100.0 µM 68% | [11]; [17] 17% | [11]; at 50.0 µM 65% | [12]; at 1.2 µM 28% | [12]; at 3.7 µM 20% | [12]; at 11.0 µM 32% | [12]; at 100.0 µM 52% | [13]; [17] 21% | [13]; at 50.0 µM 64.5% | [14]; at 1.2 µM 0% | [14]; at 3.7 µM 23% | [14]; [17] 11% | [14]; at 11.0 µM 5% | [14]; at 50.0 µM 60% | [14]; at 100.0 µM 62% | [15]; at 1.2 µM -15% | [15]; at 3.7 µM 2% | [15]; at 11.0 µM 44% | [15]; at 100.0 µM 52% | [1]; at 1.2 µM 2% | [1]; at 3.7 µM 20% | [1]; at 11.0 µM 20% | [1]; at 100.0 µM 66% | [2]; at 1.2 µM 11% | [2]; at 3.7 µM 42% | [2]; at 11.0 µM 40% | [2]; at 100.0 µM 63% | [3]; [17] 14% | [3]; at 50.0 µM 46%
